Measurements: PubChem BioAssay (NCI)
Compounds without any hit were thinned out: in the full panel of roughly 79,000, 15% have a hit. Cut-off read from the data, not from the text of the source: active = growth inhibition above about 70%; inactive = the rest.

Tests used:
[1] = NCI Yeast Anticancer Drug Screen. Data for the rad50 strain (AID 155);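 note: 0% = growth of vehicle-only cultures of the same strain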; conditions: S. cerevisiae rad50 strain growth inhibition; at 50.0 µM; hits give high values
How it was run: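 Genetically altered yeast (DNA repair pathway); compound treatment; growth inhibition vs vehicle ctrl.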

[2] = NCI Yeast Anticancer Drug Screen. Data for the mec2-1 strain (AID 157); conditions: S. cerevisiae mec2-1 strain, at 50.0 µM, hits give high values
How it was run: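 Growth inhibition is read against vehicle-treated controls after compound exposure of the mec2-1 yeast strain, which is defective in DNA damage repair or cell cycle control.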

[3] = NCI Yeast Anticancer Drug Screen. Data for the sgs1 mgt1 strain (AID 161);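 note: 0% = growth of cultures given vehicle only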; conditions: S. cerevisiae sgs1 mgt1 strain, at 50.0 µM, hits give high values
How it was run: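 Growth of a repair-deficient yeast mutant was monitored after compound treatment and expressed as inhibition relative to vehicle-treated cultures.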

[4] = NCI Yeast Anticancer Drug Screen. Data for the cln2 rad14 strain (AID 165);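 note: 0% = growth equal to vehicle treated cultures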; conditions: S. cerevisiae cln2 rad14 strain, at 50.0 µM, hits give high values
How it was run: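 Growth inhibition, relative to vehicle-treated controls, is the read-out. The test organism is a yeast strain with defined genetic alterations, cln2 rad14.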

[5] = NCI Yeast Anticancer Drug Screen. Data for the bub3 strain (AID 167); conditions: S. cerevisiae bub3 mutant strain, at 50.0 µM, hits give high values
How it was run: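 Yeast carrying a defined mutation is treated with each compound, and growth is compared with that of vehicle-exposed cells to give inhibition.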

[6] = NCI Yeast Anticancer Drug Screen. Data for the mlh1 rad18 strain (AID 175); conditions: S. cerevisiae mlh1 rad18 strain growth inhibition; at 50.0 µM; hits give high values
How it was run: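 Cells of a genetically altered yeast strain, deficient in DNA damage repair, were treated with compound. Their growth was then compared with that of vehicle-treated cultures to give inhibition.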

Measured: growth inhibition

Nc1nn(CC(O)CO)c(=O)s1 (stereo not given)
inactive: [1] 4.85% | [2] 15.7% | [3] 2.4% | [4] 11.8% | [5] 8.1% | [6] 8%

Cc1cc(C)nc(Sc2c([N+](=O)[O-])ncn2C)n1
inactive: [1] 4.1% | [2] -17.3% | [3] -20.9% | [4] 4.65% | [5] 12.6% | [6] -10.3%

FC(F)(c1nn[nH]n1)C(F)(F)C(F)(F)c1nn[nH]n1
inactive: [1] -6.8% | [2] -2.6% | [3] -10.8% | [4] -36.2% | [5] -1.05% | [6] -2.95%

COc1cc(C)c([N+](=O)[O-])cc1[N+](=O)[O-]
inactive: [1] 4.15% | [2] 8.2% | [3] 9.65% | [4] -2.35% | [5] -10.1% | [6] 1%

CC(=O)Nc1ccc(C(=O)NN2C(=O)C(Cl)C2c2ccc([N+](=O)[O-])cc2)cc1 (stereo not given)
inactive: [1] -0.05% | [2] 19.6% | [3] -2.05% | [4] 1.45% | [5] -24.4% | [6] 8.3%

CC(C)(C)c1ccc(O)c(CNCCO)c1
inactive: [1] 21.1% | [2] -6.65% | [3] -3.25% | [4] -28.1% | [5] 3.9% | [6] 8.05%

CC(=O)N1CC/C(=C\c2ccccc2)C1=O
inactive: [1] -10.1% | [2] -7.25% | [3] -12.5% | [4] -6.85% | [5] 0.25% | [6] -3.2%

CN(C)CCCN
inactive: [1] -11.3% | [2] -4.4% | [3] 3% | [4] -30.8% | [5] 5.7% | [6] 1.5%

CC(=O)OCC(OC(C)=O)C(OC(C)=O)C(OC(C)=O)C1OC(=O)C(OC(C)=O)C1OC(C)=O (stereo not given)
inactive: [1] 0.5% | [2] -12% | [3] 3.8% | [4] 2.25% | [5] -0.75% | [6] 9.9%

CCCCCOC(=O)Nc1ccc(OCC)cc1
inactive: [1] -9.15% | [2] -4.95% | [3] -3.15% | [4] -21.9% | [5] -1.3% | [6] -4.25%

COc1cc2c(c(OC)c1OC)C(=O)[C@H]1OC(=O)N[C@@H]21
inactive: [1] 8% | [2] 3.05% | [3] 5.2% | [4] 2.1% | [5] 12.9% | [6] -32%

O=c1cc(Nc2ccc(Cl)cc2)[nH]c(=O)[nH]1
inactive: [1] -1.45% | [2] -5.45% | [3] -5.55% | [4] -61.9% | [5] 6.2% | [6] -7.65%

C=CCOc1ccccc1C
inactive: [1] -21.9% | [2] -29.9% | [3] -0.85% | [4] 8.1% | [5] -21.7% | [6] -14.9%

Cc1sc2nc3n(c(=O)c2c1C)N=C(c1ccc([N+](=O)[O-])cc1)CS3
inactive: [1] 9.15% | [2] -14.9% | [3] -10.1% | [4] 24.1% | [5] 7.2% | [6] -8.1%

CC(=O)C(Cc1cccc([N+](=O)[O-])c1)Cc1cccc([N+](=O)[O-])c1
inactive: [1] -3.7% | [2] -7.8% | [3] -6.6% | [4] -38% | [5] 15.8% | [6] -9.45%

O=C(O)c1cnc2cccc([N+](=O)[O-])c2c1
inactive: [1] 2.5% | [2] 10.7% | [3] 0.2% | [4] -50.5% | [5] -22.2% | [6] 11.4%

Cc1ccc2nc(-c3ccc(-c4nc5ccc(C)cc5o4)c(O)c3)oc2c1
inactive: [1] -36.3% | [2] -14.4% | [3] -27.1% | [4] 2.95% | [5] -17.2% | [6] -24.8%

CC(=O)OCC(=O)O[C@@H]1[C@H]2[C@@H](OC(=O)c3ccccc3)[C@@H](C)C[C@]2(O)[C@H](OC(C)=O)[C@@]2(C)C(OC(C)=O)[C@]1(OC(C)=O)C[C@H]1C(=O)C(C)(C)C[C@@H]12 (stereo not given in full)
inactive: [1] -39.6% | [2] -33% | [3] -36.5% | [4] -28.9% | [5] -41.5% | [6] -61%

CCOC(=O)C1(C(=O)OCC)C(C#N)(C#N)C1(C#N)C#N
inactive: [1] -0.8% | [2] 1.75% | [3] -7.2% | [4] -7.3% | [5] -1.65% | [6] -11.3%

Cc1cc(C)nc(NS(=O)(=O)c2ccc(NC(=O)c3ccncc3)cc2)n1
inactive: [1] -7.75% | [2] -17.1% | [3] 3.05% | [4] 9.55% | [5] -8.25% | [6] -17.1%

Cc1cccc(C(=O)NNC(=O)c2ccc3ccccc3c2)c1
inactive: [1] -60.3% | [2] -49.7% | [3] -23.9% | [4] -3.6% | [5] -28.9% | [6] -33.2%

O=[N+]([O-])c1ccc(Cl)c(C=NC23CC4CC(CC(C4)C2)C3)c1
inactive: [1] -13.6% | [2] -24.8% | [3] -29% | [4] -9.3% | [5] -22.9% | [6] -8.9%

CN(C)C(=O)Nc1ccc(C#N)cc1
inactive: [1] 10.1% | [2] 2.3% | [3] -13.3% | [4] -25.1% | [5] -5.15% | [6] -8.2%

CCNC(=O)CCN(C(=O)O)S(=O)(=O)c1ccc(NC(=O)c2ccccc2)cc1
inactive: [1] -23.2% | [2] -14.8% | [3] -2.55% | [4] 0.25% | [5] -8.7% | [6] -13.9%

O=C(c1nc2ccccc2[nH]c1=O)C(O)c1ccccc1 (stereo not given)
inactive: [1] 6.9% | [2] -23.6% | [3] -3.1% | [4] 17.4% | [5] -12.8% | [6] -2.2%

c1ccc(-c2nc(-c3ccccc3SSc3ccccc3-c3nc(-c4ccccc4)nn3-c3ccccc3)n(-c3ccccc3)n2)cc1
inactive: [1] -14.5% | [2] -6.3% | [3] 0.8% | [4] 3.25% | [5] -8.8% | [6] 18.9%

COC(=O)c1cc(-c2ccccc2)c2c(=O)n(-c3ccccc3)[nH]c2n1
inactive: [1] 13.7% | [2] 7.35% | [3] 20.5% | [4] -10.3% | [5] -4.55% | [6] 4.85%

O=C(CN1C(=O)c2ccccc2C1=O)C(O)CN1C(=O)c2ccccc2C1=O (stereo not given)
inactive: [1] 2.5% | [2] 0.6% | [3] 2.05% | [4] 27.9% | [5] 11.4% | [6] 14.6%

CCc1nnc2sc3c(Cl)c4nn5c(CC)nnc5sc4c(Cl)c3nn12
inactive: [1] 37.2% | [2] -6.2% | [3] 16.8% | [4] 24.2% | [5] -0.3% | [6] 12.5%

COC1C2CC3C4(CCC5C6(C)CCCC53C(C14)N(C)C6)CC21CCC23C4C=C5C6=C(CCC5(CC42)C3O1)C1(C)CC(C6)CN(C)C1 (stereo not given)
inactive: [1] 33.6% | [2] 9.35% | [3] 22.9% | [4] 15.6% | [5] 18.5% | [6] 26.6%

COc1ccccc1C(c1ccccc1OC)c1ccccc1C(=O)O
inactive: [1] 14.5% | [2] -3.35% | [3] 5.75% | [4] 15% | [5] 6.05% | [6] 26.9%

O=C1/C(=C\c2ccc(O)cc2)CCC/C1=C/c1ccc(Cl)c(Cl)c1
inactive: [1] -0.5% | [2] 27.4% | [3] 7.15% | [4] 35.5% | [5] -4.85% | [6] 24.6%

CC(=O)/C=C\c1ccc(-c2ccccc2)cc1
inactive: [1] 2.65% | [2] -36.2% | [3] -3.6% | [4] -0.6% | [5] -18.9% | [6] -22.7%

O=S(=O)(O)Cc1ccccc1
inactive: [1] -29.9% | [2] -21.9% | [3] -19.1% | [4] -24.4% | [5] 2.45% | [6] 2.35%

O=C(O)CCC(=O)Nc1ccc(S(=O)(=O)Nc2nccs2)cc1
inactive: [1] -18% | [2] -36.2% | [3] -16.5% | [4] -17.9% | [5] -18.3% | [6] -14.6%

CCCCCC(=O)OCC(CC)CC
inactive: [1] -8.05% | [2] -6.55% | [3] -13.3% | [4] -29.6% | [5] -1.05% | [6] 5.35%

Cc1ccccc1S(=O)(=O)NC1c2ccccc2Oc2ccccc21
inactive: [1] -9.85% | [2] -3.7% | [3] -5.3% | [4] -12.1% | [5] 2.5% | [6] -7.9%

CC(C)CCOC(=O)C(O)C(O)C(=O)OCCC(C)C (stereo not given)
inactive: [1] 14.2% | [2] 12.5% | [3] -3.05% | [4] -39% | [5] -0.85% | [6] 13.2%

CC(=Nc1ccc(C)cc1)NNc1nc2ccccc2s1
inactive: [1] 15.1% | [2] -7.3% | [3] 13.2% | [4] -37.2% | [5] 17.3% | [6] 25%

CCN(CC)CCOCCN(CC)CC
inactive: [1] 4.15% | [2] -2.2% | [3] -5.25% | [4] -44.8% | [5] 0.1% | [6] 9.55%
